Only some compounds are listed: those with a hit (about 9.9% of all), similar ones and a draw of the others.
MCF10A rerep: inducers of DNA re-replication in MCF 10A breast cells; MCF 10A DNA re-replication, Hoechst nuclear intensity, 48 h; hit rate 2.9% among 350,000; Potency, µM (series often up to 46.1 µM), usual class: activators; note: nearly all actives have a fitted effect of over 50% in size
KB-V1 cytotox: KB-V1 MDR subline cytotoxicity | Potency, µM (highest dose often 46.1 µM), usual class: cytotoxic | hit rate 3.4% among 400,000 | KB-V1 MDR cells viability, CellTiter-Glo, 72 h | AID 1347076; note: nearly all actives have a fitted effect of over 60% in size
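Luminescent ATP read-out (CellTiter-Glo, 10 min) measures survival of drug-selected KB-V1 MDR cells after 72 h, 37 degrees C compound exposure. Medium: phenol-red-free DMEM, 10% FBS. Values from fitted concentration-response curves.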
SW480 rereplic: inducers of DNA re-replication in SW480 colon cancer cells | SW480 DNA re-replication, Hoechst DNA content imaging, 48 h | Potency, µM (titrated, usually from 46.1 µM), usual class: activators | hit rate 1.8% among 340,000 | AID 624297; note: nearly all actives have a fitted effect of over 55% in size
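First, 250 cells per well were seeded. Next, compound or vehicle (23 nL) was pinned in, plates sat 48 hr at 37 C. Finally Hoechst was added for 40 min before fluorescence scanning.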
KB-3-1 cytotox: KB-3-1 parental cell cytotoxicity | AID 1347075 | KB-3-1 viability, CellTiter-Glo ATP luminescence, 72 h | hit rate 1.4% among 400,000 | Potency, µM (top dose mostly 46.1 µM), most hits filed as cytotoxic; note: nearly all actives have a fitted effect of over 60% in size
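Using CellTiter-Glo luminescence, growth of non-resistant KB-3-1 adenocarcinoma cells is assessed 72 h after pin-tool compound addition at 37 °C. Normalized responses across the concentration series yield fitted curves.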
IL1B secr inh: blocks inflammasome-driven IL-1 beta release; THP-1 LPS/ATP IL-1B secretion, AlphaLISA, 16 h; stronger effect = lower value; activity change, % at 57.5 µM; hit rate 4.7% among 360,000; AID 743279; in the data active = activity change below about -50%; inconclusive = mostly about -30% to -49%
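THP-1 cells pretreated 1 hr with compounds (up to 57.5 uM final), then stimulated with LPS (250 ng/mL final) plus ATP (1.25 mM final); secreted IL-1B measured by AlphaLISA after 16 hr, decreased signal indicating inhibition.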
Numbers stand for hits; – = inactive; ? = inconclusive; · = no result shown; [ ] = another dose, or the depositor's remark. Unless noted, calls come from the whole dose curve; as a rule, active = well fitted curve in the direction sought with a large enough effect; inconclusive = small, poorly fitted or top-dose-only effect, or another doubt; inactive = no such curve, though single readings can be large; an effect the other way counts as inactive or inconclusive.

SMILES	MCF10A rerep	KB-V1 cytotox	SW480 rereplic	KB-3-1 cytotox	IL1B secr inh
CN(O)/C=N/C(=S)Nc1ccc(Cl)cc1Cl	–	–	–	–	–
CCc1ccc(Nc2n[n+](-c3ccccc3)c(-c3c(Cl)cccc3Cl)s2)cc1	?	?	?	23.1µM	-91.8
O=C(CCC(=O)c1cccs1)NCc1ccccc1Cl	–	–	–	–	–
COc1cc(Br)cc(CNc2ccc(F)c([N+](=O)[O-])c2)c1O	–	–	–	–	-95
CCOc1ccc2nc(N3CCCC(C(=O)Nc4ccccc4CC)C3)sc2c1 (stereo not drawn)	·	–	·	–	·
COc1ccc2nc3cc(Cl)ccc3c(Nc3cc(C(C)C)c(O)cc3C)c2c1	?	?	?	?	-90.1
Cc1cc(C(=O)CSc2nc(N)cc(=O)[nH]2)ccc1F	13µM	–	–	–	–
COc1ccccc1OCC(=O)/C=C1/N(C)c2ccccc2C1(C)C	–	?	–	–	–
CCOc1ccc(N/C(C)=C\C(=O)c2ccc3c(c2)OCCO3)cc1	?	–	–	–	–
Cc1cccc(NC(=O)CN2CCc3cc4c(cc3C2C)OCCCO4)c1 (stereo not drawn)	–	–	?	–	-54.0
CCOc1ccc(CN2CCC(C(=O)Nc3cccc(-c4ccn[nH]4)c3)CC2)cc1Cl	?	?	?	–	-76
Nc1nc(SCC(=O)O)c2[nH]cnc2n1	·	–	·	?	·
N#Cc1ccccc1Oc1ccc(S(=O)(=O)N2CCCCC2)cn1	–	?	–	–	–
COc1ccc(OCCCc2c(C)n[nH]c2C)cc1	–	–	–	–	–
CCCC(=O)Nc1nc2ccc(NC(=O)c3ccccc3F)cc2s1	6.51µM	1.84µM	8.2µM	2.06µM	–
Cc1ccc2cc(C)c3nnc(SCC(=O)Nc4nc5c(s4)CCCC5)n3c2c1C	?	18µM	?	–	–
CCN(CC(=O)Nc1c(F)cccc1F)C(=O)c1ccc(N2CCCC2=O)cc1	–	–	–	–	–
COc1ccc(OC)c(C=NNC(=O)c2ccccc2NS(=O)(=O)c2cccs2)c1	–	–	–	?	–
Cc1[nH]c2ccccc2c1C(=O)COC(=O)c1ccc2c(=O)n3c(nc2c1)CCC3	–	–	–	?	–
CN(C)c1ccc(N=C/C=C2\N(C)c3ccccc3C2(C)C)cc1	?	?	–	?	-89
Cn1c(Cc2ccccc2)nnc1SCC(=O)Nc1ccccc1	–	–	–	–	–
CSC1=NC(C(Cl)(Cl)Cl)N=C(c2ccc(C)cc2)N1 (stereo not drawn)	1.84µM	1.3µM	?	1.03µM	–
Cc1cc(C)cc(NC(=O)C2C3C=CC4(O3)C2C(=O)N(CCCN2CCCC2)C4C(=O)NC2CCCC(C)C2C)c1 (stereo not drawn)	–	–	–	–	?
Cc1nnc(NC(=O)c2ccc(S(=O)(=O)N3CCc4ccccc4C3)cc2)o1	–	–	–	–	–
Cc1c(C(=O)N/N=C/C(C)C)[nH]c2c([N+](=O)[O-])cccc12	21µM	?	?	?	–
SMILES	MCF10A rerep	KB-V1 cytotox	SW480 rereplic	KB-3-1 cytotox	IL1B secr inh
O=C(CNC(=O)c1cccc(F)c1)N/N=C/c1ccc([N+](=O)[O-])s1	?	–	18µM	–	–
COc1ccc(-c2c(C(C)=O)c(C)nc3sc4c(=N)n(N)cnc4c23)cc1	–	18µM	?	?	–
CC(C)c1cc(C(=O)Nc2sc3c(c2C#N)CCC3)no1	15µM	?	?	?	–
O=C(N/N=C\c1cn[nH]c1-c1ccccc1)c1ccc([N+](=O)[O-])cc1	–	–	4.1µM	?	–
N#CCc1cc2ccc3cccc4ccc(c1)c2c34	–	7.3µM	–	?	–
O=C(COC(=O)c1ccccc1O)Nc1ccc(N2CCOCC2)cc1	–	–	?	–	?
CCC(C)Oc1ccc(/C=C/c2[nH]c(=O)[nH]c(=O)c2[N+](=O)[O-])cc1OC (stereo not drawn)	?	–	21µM	–	-102
CCOc1ccc(NCc2cccn2-c2nnc(N3CCC(C(=O)NCCCN4CCCCC4CC)CC3)s2)cc1 (stereo not drawn)	?	?	–	–	-69
Cc1nnc(SCC(=O)NC(=O)Nc2ccc3c(c2)OCCO3)s1	–	–	–	–	–
Nc1c2c(nc3sc4c(c13)CCCCC4)CCCCC2	?	8.2µM	–	?	?
CCOC(=O)c1cc2c(=O)n3ccccc3nc2n(CCOC)c1=NC(=O)C(C)(C)C	–	–	?	–	–
CC(=O)c1ccc(NC(=O)C(C)Sc2nnc(C3CC3)n2C2CC2)cc1 (stereo not drawn)	–	·	–	·	–
O=C(CN1C(=O)NC2(CCCCCC2)C1=O)N1CCC(Cc2ccccc2)CC1	–	18µM	–	?	–
O=C(Nc1ccc([N+](=O)[O-])c(NC(=O)C2CCCO2)c1)C1CCCO1 (stereo not drawn)	–	–	–	–	–
CCOC(=O)C1=C(C)N(c2ccc(OC)cc2)C(=O)/C1=C\c1cccs1	?	–	–	?	-59.9
O=C(COC(=O)c1cc(=O)[nH]c2ccccc12)Nc1ccccc1F	–	?	–	?	–
Cc1ccc(CCNC(=O)c2sc3ncccc3c2-n2c(C)ccc2C)cc1	·	–	·	–	·
O=C(O)c1cccc(Nc2nc3ccccc3nc2NS(=O)(=O)c2ccc(F)cc2)c1	–	?	–	–	–
O=C(c1cccs1)N1CCN=C1SCc1cccnc1	–	–	–	–	-78
Cc1ccc(S(=O)(=O)NCC(=O)NCC(=O)N(C)Cc2ccc3ccccc3c2)cc1C	?	13µM	–	?	-52.0
Cc1ccc(NC2=NC3(CCCC3)N=C(N)N2)c(C)c1	–	–	?	4.1µM	–
CCc1cc(-c2nnn(CCC3COCCO3)c2CC)ccc1-c1cn(Cc2ccccc2)nn1 (stereo not drawn)	·	1.8µM	·	?	–
O=C(C[n+]1ccccc1Cl)c1ccc2c(c1)CCCC2	·	–	·	–	·
CCCCn1c(=O)[nH]c(=O)c2c1nc(Cn1ncc(Cl)c(Cl)c1=O)n2CCC	?	–	?	2.9µM	-104
COc1ccc(-c2nnc(SCC(=O)Nc3ncc(C)s3)n2-c2ccccc2)cc1OC	13µM	?	16µM	21µM	–
O=C(CSc1nc(Nc2ccccc2)nc(N2CCOCC2)n1)N1CCc2ccccc21	?	?	?	–	–
Cc1oc(-c2ccc(Cl)cc2)nc1CN1CCC(C(=O)NCc2cccnc2)CC1	?	–	–	–	-58
Cc1cccc(NC(=S)NC2CC3CCCC(C2)N3Cc2cccs2)c1 (stereo not drawn)	–	–	–	–	-78
Cc1cc(C)cc(N(C(=O)c2cc3ccccc3oc2=O)C2C=CS(=O)(=O)C2)c1 (stereo not drawn)	–	–	–	–	-67.2
